The text below walks through data of ChEMBL document CHEMBL4513216, “Probing the Open Global Health Chemical Diversity Library for Multistage-Active Starting Points for Next-Generation Antimalarials” (ACS Infect Dis, 2020).

The campaign covered roughly 69,000 compounds. About 8,600 (12%) showed an effect of 50% or more. Only a selection was taken, and strong results are over-represented in it overall.

The test system of the assay is Plasmodium berghei. In words: Screen against P. berghei liver stage (PbLuc), transformed with Luciferase, at 10uM. As to conditions: tested at 10 uM. It is filed as functional, HepG2.
Regarding `Cc1cc(N2CCC(O)(CN(C)C(=O)CCCN)C2)c2cnccc2n1` (stereo not drawn), the INHIBITION stood at -16.8%.
The value for `CC(=O)N1CCC(c2cccc(-c3cccc(C(=O)O)c3)n2)CC1` was 25.8%; that for `CS(=O)(=O)CCC(=O)N(Cc1c(F)cccc1F)C1CCCC1` was 55%; that for `CCOc1ncccc1NC(=O)N1CCC(CN2CCOCC2)CC1` was 31.65%.
For the molecule `c1cn(CCNc2nc(NC3CC3)nc3c2CCNCC3)nn1`, the INHIBITION was determined as 53.6%.
`c1cnn(CCCO[C@@H]2CC[C@H]3[C@H]2OCCN3CC2CC2)c1`: the INHIBITION is recorded as 53%.
As for `COCCCNc1c(-c2ccc(Cl)cc2)c(=O)c1=O`, the INHIBITION is reported as 60.8%.
The value for `Clc1cccc(CNC2CCN(CCc3ccncc3)CC2)c1` was 52.9%; that for `CCN1CC2(CC1=O)CN(Cc1cnn(C)c1)CCN(C(C)=O)C2` (stereo not drawn) was -2.53%; that for `CCNc1cc2c(nn1)CCN(C(=O)c1c(C)noc1C)C2` was 14.1%.
To `CCN1C[C@H]2[C@@H](C1)N(S(=O)(=O)c1ccccc1F)CC[C@H]2OC` belongs 32.2%.
For the molecule `COc1ccccc1N1CCC(N2CCOCC(CO)C2)CC1` (stereo not drawn), the INHIBITION was 39%.
In the case of `CS(=O)(=O)c1ccc(NC(=O)CSC(F)(F)F)cn1`, the INHIBITION is reported as 39.8%.
Consider `CNC(=O)NC(=O)C(C)N1CCN(c2ccc(C#N)cc2F)CC1` (stereo not drawn), for which the INHIBITION came to 11.8%.
Take `CCCc1cnc(C)nc1N1CCC(Cn2cc(C(C)O)nn2)CC1` (stereo not drawn): the INHIBITION is on record as 17.5%.
For `CC(=O)N1CCN(c2nc(C(F)(F)F)nc3sc(C)c(C)c23)CC1`, the INHIBITION came to 34.4%.
Take `CCc1nnc(C(C)N2CCN(CCC(=O)NC3CC3)CC2)o1` (stereo not drawn): the INHIBITION is 33.1%.
With `CCN(CCNC(=O)c1cccc(C)c1C)C1CC1`, the INHIBITION is -16%.
Regarding `COc1c(C2CCCN2CC(=O)Nc2cc(C)on2)c(C)nn1C` (stereo not drawn), the INHIBITION is reported as -102%.
Consider `COc1ccc(NC(=O)CSc2ccc3nncn3n2)c(OC)c1`, for which the INHIBITION was 27%.
For `COc1ccc(-c2ccnc3nc(N4CCCC4)[nH]c(=O)c23)cc1OC`, the INHIBITION is reported as 40%.
Take `Cc1nc(C(C)C)sc1C(=O)N1CCN(C2CCSCC2)CC1`: the INHIBITION was -21.3%.
Take `CN1CC(c2ccccc2)CC12CCN(C(=O)c1cccnc1)CC2` (stereo not drawn): the INHIBITION was determined as 51.2%.
For the molecule `Cc1cc(C)c(CNC(=O)C(C)Oc2ccccc2C#N)c(=O)[nH]1` (stereo not drawn), the INHIBITION was found to be 37.9%.
Consider `COCCN(Cc1ccc(F)cc1Cl)C(=O)c1cc(C)n[nH]1`, for which the INHIBITION amounted to 32.5%.
With `O=C1CCN(C(=O)NCCc2c[nH]c3ccc(Cl)cc23)CCN1`, the INHIBITION stood at 1.56%.
The value for `COc1cnc(CSc2nnc(C)s2)cc1OCC(=O)NC(C)(C)C` was -3.11%; that for `O=C(c1ccccc1F)N1C[C@H]2CCC[C@@]2(COCc2ccncc2)C1` was 15.4%.
As to `c1cnc(N2CCCC3(CCN(Cc4cccs4)C3)C2)nc1` (stereo not drawn), the INHIBITION was -20.8%.
In the case of `c1ccc(O[C@@H]2CN(Cc3nccs3)[C@@H]3CCCO[C@@H]32)nc1`, the INHIBITION is given as 27.6%.
The value for `Cc1nnc(N2CC[C@H](OCC3CC3)[C@@H](Cc3ccccc3)C2)s1` was 41.4%; that for `Cc1noc(NC(=O)c2ccccc2)n1` was -10.6%.
Consider `Cc1nc2c(N(CCC(N)=O)CCc3ccccc3)ncnc2o1`, for which the INHIBITION is 19.2%.
Take `CCn1cc(CN2CCCN(C(=O)CCn3cc(C)cn3)CC2)cn1`: the INHIBITION amounted to 52.5%.
With `CC(C)(C)OC(=O)N1CCC(C(=O)NCCNc2ncccn2)CC1`, the INHIBITION is -33.9%.
On to `CC(C)c1ccc(CC2(C)Cc3cc(CC(=O)O)ccc3O2)cc1` (stereo not drawn), for which the INHIBITION came to 20.85%.
For `Cc1cccnc1CNC(=O)CC1C(=O)NCCN1CC(C)(C)C` (stereo not drawn), the INHIBITION came out at 6.29%.
To `Cc1nc2cc(CNC(=O)C3CC(=O)N(CCN(C)C)C3)ccc2n1C` (stereo not drawn) belongs -4.35%; to `C[C@H]1C[C@@H]2CCN(C(=O)c3cnccn3)C[C@H]2O1`, 7.31%; to `Cc1nnsc1C(=O)N1CC[C@H](c2ccccc2)[C@@H]2[C@H]1CCCCN2C`, 70.1%.
For the molecule `N#Cc1cccnc1NCc1cccnc1N1CCC(C(N)=O)CC1`, the INHIBITION is -0.182%.
Regarding `Cc1cnn(CC2CCCCN2C(=O)c2ccc3c(c2)COC3)c1` (stereo not drawn), the INHIBITION amounted to -18%.
For the molecule `COc1ccccc1OC1CCN(C(=O)c2c[nH]c(=O)[nH]c2=O)CC1`, the INHIBITION is -7.76%.
In the case of `CCOCC1c2c(ncn2C)CCN1C(=O)c1cnc(C)cn1` (stereo not drawn), the INHIBITION is 57.5%.
As to `Cc1cnn(CCNCC(=O)NC(c2ccccc2)c2ccccc2)c1`, the INHIBITION is -18.9%.
The value for `Cc1csc(NC(=O)C(C)Oc2ccc3c(c2)OCO3)n1` (stereo not drawn) was 16.2%; that for `CN(C)CC1CN(c2ncnc3ccsc23)CCO1` (stereo not drawn) was 30.8%; that for `O=C(c1cc2c([nH]c1=O)CCC2)N1CCCCC1c1cccc(F)c1` (stereo not drawn) was 54.7%.
For `Cc1cnc(CN2CC=C(c3c[nH]c4ncccc34)CC2)o1`, the INHIBITION is 44.9%.
For `Cc1cccc(NC(=O)[C@@H]2CCCN2Cc2cnc3ccccn23)n1`, the INHIBITION was found to be 45.7%.
To `Cc1noc(C)c1CN1C[C@H]2CN(Cc3cccc(F)c3)C[C@H]2C1` belongs 41.2%.
The value for `O=C1CCc2cc(NC(=O)N3CCCN(Cc4cccs4)CC3)ccc21` was 53.8%.
In the case of `NCC1CCC(c2c(C(N)=O)sc3ccccc23)CC1` (stereo not drawn), the INHIBITION is 14.6%.
